The nature of experiment [1]: anti-His antibody binders, primary screen, artefact control for SMM control protein annotation, biochemical, small-molecule microarray, 635 nm fluorescence (AID 1128).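 Further: score merges feature fluorescence with signal-to-noise for each printed compound spot.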 The note with it: anti-His Alexa647 antibody binding, higher = more signal.
Experiment [2] has as its system Human papillomavirus type 1a E7 protein (residues 1-88). Kind of experiment: HPV1a E7 small-molecule binders, primary screen, biochemical, small-molecule microarray, residues 1-88, 635 nm (AID 1129). The note with it: small-molecule microarray binding, fluorescence 635 nm; higher = more signal.
The target of experiment [3] is Focal adhesion kinase 1 (Homo sapiens) (UniProt Q05397). The experiment is described as follows: small-molecule microarray binders of FAK, primary screen, biochemical, 635/667 nm fluorescence, BSA, DTT (AID 1130).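 Further: composite of spot emission at 667 nm and signal to noise over triplicate slides.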 The note with it: PTK2 binding, 635 nm fluorescence, higher = more signal.
Experiment [4] deals with Fibrinogen (Alexa647-labelled). The experiment is described as follows: fibrinogen binders on compound microarrays, profiling panel, artefact control for SMM control-protein annotation, biochemical, small-molecule microarray, 635/667 nm fluorescence (AID 1131).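 Further: z-score merges 667 nm fluorescence with per-spot signal-to-noise over triplicate slides.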 To be noted: fibrinogen-A647 binding fluorescence, higher = more signal.
Experiment [5] deals with Follistatin (Homo sapiens) (UniProt P19883). Kind of experiment: follistatin binders on small-molecule microarrays, primary screen, biochemical, small-molecule microarray, 635/667 nm fluorescence (AID 1132). The note with it: FST binding, 635 nm fluorescence, higher = more signal.
The target of experiment [6] is Fibroblast growth factor 2 (Homo sapiens) (UniProt P09038). Kind of experiment: FGF2 binders on small-molecule microarrays, primary screen, biochemical, small-molecule microarray, 635/667 nm fluorescence (AID 1133). To be noted: small-molecule microarray binding, FGF2, fluorescence 635/667; higher = more signal.
Experiment [7] can be described thus: mitochondrial membrane potential change in A549 cells, profiling panel, cell-based, JC-1 fluorescence, basal, 24 h, 100 nL (AID 1138).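 Further: A549 lung adenocarcinoma cells under basal conditions with no added stimulus; test concentration not given here.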 To be noted: higher = more signal.
Another experiment concerns Lefty1. The experiment is described as follows: Lefty1 binders on small-molecule microarrays, primary screen, biochemical, small-molecule microarray, 635/667 nm fluorescence (AID 1139). To be noted: small-molecule microarray binding, fluorescence 635/667; higher = more signal.
Experiment [8] relates to wheat germ agglutinin (Triticum aestivum), Alexa647-labelled. Kind of experiment: wheat germ agglutinin binders on compound microarrays, profiling panel, artefact control for SMM control-protein annotation, biochemical, small-molecule microarray, 635/667 nm fluorescence (AID 1140).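 Further: score merges 667 nm feature emission with signal to noise over triplicate slides.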 To be noted: WGA-A647 binding, 635 nm fluorescence, higher = more signal.
The target of experiment [9] is Luciferin 4-monooxygenase (Photinus pyralis) (UniProt P08659). Kind of experiment: firefly luciferase enzyme inhibitors, primary screen, biochemical, luminescence, purified enzyme, 2006 set (AID 1141).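 Further: cell-free assay with purified firefly luciferase at 100 ng per well in PBS; test concentration not given here.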 To be noted: SteadyGlo luminescence, 30 min, higher = more signal, called active from +8 up or from −8 down.

The source made the active and inactive calls.

Follistatin (Homo sapiens), sequence (P19883 whole entry, looked up): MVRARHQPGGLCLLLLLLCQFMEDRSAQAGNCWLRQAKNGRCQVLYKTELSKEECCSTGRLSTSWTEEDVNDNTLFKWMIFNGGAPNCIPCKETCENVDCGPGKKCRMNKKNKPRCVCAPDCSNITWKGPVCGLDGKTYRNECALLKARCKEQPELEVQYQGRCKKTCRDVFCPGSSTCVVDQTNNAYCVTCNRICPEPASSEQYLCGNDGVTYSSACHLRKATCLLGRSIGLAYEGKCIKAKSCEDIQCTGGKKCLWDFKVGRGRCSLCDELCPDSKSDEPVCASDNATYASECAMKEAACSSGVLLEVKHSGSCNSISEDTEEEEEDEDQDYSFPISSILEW
Fibroblast growth factor 2 (Homo sapiens), sequence (P09038 whole entry, looked up): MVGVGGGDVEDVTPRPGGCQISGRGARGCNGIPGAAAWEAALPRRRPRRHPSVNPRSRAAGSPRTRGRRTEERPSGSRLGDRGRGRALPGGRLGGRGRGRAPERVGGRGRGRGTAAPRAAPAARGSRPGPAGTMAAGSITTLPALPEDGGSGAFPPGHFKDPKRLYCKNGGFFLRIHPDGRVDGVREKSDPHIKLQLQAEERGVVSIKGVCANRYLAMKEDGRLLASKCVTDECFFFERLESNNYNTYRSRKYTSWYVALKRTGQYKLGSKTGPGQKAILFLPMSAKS
Luciferin 4-monooxygenase (Photinus pyralis), sequence (P08659 whole entry, looked up): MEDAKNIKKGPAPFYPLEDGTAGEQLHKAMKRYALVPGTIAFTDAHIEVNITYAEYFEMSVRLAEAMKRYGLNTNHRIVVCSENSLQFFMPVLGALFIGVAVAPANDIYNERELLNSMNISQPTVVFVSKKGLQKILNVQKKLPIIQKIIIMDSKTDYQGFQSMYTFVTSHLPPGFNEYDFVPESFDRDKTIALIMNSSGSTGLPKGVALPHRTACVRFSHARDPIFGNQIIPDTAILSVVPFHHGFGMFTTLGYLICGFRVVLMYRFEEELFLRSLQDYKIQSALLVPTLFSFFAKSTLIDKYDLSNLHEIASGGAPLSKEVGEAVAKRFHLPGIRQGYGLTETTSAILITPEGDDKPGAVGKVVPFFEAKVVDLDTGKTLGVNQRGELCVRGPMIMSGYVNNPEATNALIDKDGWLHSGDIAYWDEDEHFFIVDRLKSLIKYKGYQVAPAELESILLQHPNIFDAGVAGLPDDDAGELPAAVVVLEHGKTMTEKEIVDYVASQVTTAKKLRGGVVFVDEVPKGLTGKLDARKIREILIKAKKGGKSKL
Focal adhesion kinase 1 (Homo sapiens), sequence (Q05397 whole entry, looked up): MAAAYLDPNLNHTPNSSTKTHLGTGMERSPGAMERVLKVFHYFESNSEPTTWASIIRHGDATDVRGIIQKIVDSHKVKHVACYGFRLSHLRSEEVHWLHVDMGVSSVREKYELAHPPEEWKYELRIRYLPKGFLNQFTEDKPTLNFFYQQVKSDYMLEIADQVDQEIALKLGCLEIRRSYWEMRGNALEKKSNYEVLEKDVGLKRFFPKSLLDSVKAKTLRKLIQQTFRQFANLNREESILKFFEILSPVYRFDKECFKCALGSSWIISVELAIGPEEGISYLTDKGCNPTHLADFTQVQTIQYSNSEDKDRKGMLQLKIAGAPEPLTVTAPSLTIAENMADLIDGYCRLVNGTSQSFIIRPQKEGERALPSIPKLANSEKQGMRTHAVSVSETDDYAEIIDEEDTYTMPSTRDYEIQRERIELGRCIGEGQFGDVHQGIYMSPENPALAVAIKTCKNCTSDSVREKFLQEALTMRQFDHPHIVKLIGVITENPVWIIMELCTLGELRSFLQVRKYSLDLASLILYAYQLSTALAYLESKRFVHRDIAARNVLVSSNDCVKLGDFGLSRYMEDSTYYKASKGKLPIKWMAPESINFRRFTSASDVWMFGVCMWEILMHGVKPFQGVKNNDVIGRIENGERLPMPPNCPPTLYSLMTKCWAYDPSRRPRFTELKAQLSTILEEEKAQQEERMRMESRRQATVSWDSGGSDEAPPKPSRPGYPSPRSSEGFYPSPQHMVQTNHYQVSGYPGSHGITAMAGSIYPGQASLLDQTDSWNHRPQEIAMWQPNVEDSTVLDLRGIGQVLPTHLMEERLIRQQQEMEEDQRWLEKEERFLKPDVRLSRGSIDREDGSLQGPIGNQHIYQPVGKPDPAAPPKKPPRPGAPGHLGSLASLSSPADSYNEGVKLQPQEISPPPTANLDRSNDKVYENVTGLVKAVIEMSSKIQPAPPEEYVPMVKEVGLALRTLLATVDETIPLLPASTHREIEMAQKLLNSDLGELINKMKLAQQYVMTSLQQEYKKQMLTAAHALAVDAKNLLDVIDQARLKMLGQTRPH

In the case of `CCCCC=C[C@@H](NC(=O)C(C)(C)C)c1ccccc1`, the composite z-score in [1] is 1.14; in [2] it was 1.09; in experiment [3] it was 0.35; in [4], 0.935; in [5] it was 0.495; in experiment [6], -0.0812. Moreover, the composite z-score in the experiment with Lefty1 came out at 0.302; in experiment [8], 0.814. Further, the values for the z-score in [7] and in [9] were -2.82 and 1.76 (inactive), respectively.

In the case of `C=C1C(=O)C=C2CN(C(=O)c3ccccc3)[C@@](Cc3ccc(F)cc3)(C(=O)OC)[C@@H]12`, the composite z-score was 1 in experiment [1]; 1.18 in experiment [2]; 0.69 in [3]; 1.03 in experiment [4]; 1.25 in experiment [5]; -0.234 in experiment [6]. The composite z-score in the experiment with Lefty1 is -0.384; in experiment [8], 0.872. For the same compound, the z-score in experiment [7] is -3.17; in experiment [9] it was -25.6 (active).

On to `C[C@H]1C2[C@H](Cc3ccccc3)NC(=O)[C@]23C(=O)N[C@@H](Cc2ccccc2)C(=O)N2CCC[C@H]2C(=O)NC/C=C/CC/C=C/C3[C@@H]2O[C@]12C` (stereo not given in full), for which the composite z-score in experiment [1] was 0.196; in experiment [2] it was 0.965; in [3], -0.153; in experiment [4], 0.596; in experiment [5], 0.925; in [6], 0.359. The composite z-score with Lefty1 is 0.754; in experiment [8], 0.0255. Also, the z-score in [7] was 0.974; in [9] it was 0.527 (inactive).

As to `COC(=O)[C@H]1N=C(c2ccc(OCCCO)cc2)O[C@H]1c1ccccc1N=[N+]=[N-]`, the composite z-score in [1] was 0.608; in experiment [2] it was 1.16; in experiment [3], 2.19; in [4], 0.936; in [5], 0.562; in [6], -0.0231. The composite z-score in the experiment on Lefty1 was -0.401; in experiment [8], 0.733. The figures for the z-score in experiment [7] and in experiment [9] were -0.512 and -19.2 (active), respectively.

For the compound `COc1cccc(C)c1NC(=O)O[C@H]1[C@H](OC(=O)Nc2ccccc2)[C@@H](OC(=O)Nc2ccccc2)[C@@H](OC)O[C@@H]1CO`, the composite z-score is 1.78 in [1]; 1.29 in experiment [2]; 0.452 in experiment [3]; 1.01 in [4]; 1.38 in [5]; 0.432 in [6]. In addition, the figures for the composite z-score (in the experiment on Lefty1; in experiment [8]) were 0.662 and 1.04, respectively. For the same compound, the results for the z-score in experiment [7] and in experiment [9] were -1.54 and -0.321 (inactive), respectively.

Take `O=C1O[C@@H](c2ccccc2)[C@@H](c2ccccc2)N2[C@@H](c3ccccc3OCCO)[C@]3(C(=O)Nc4ccc(C#CC5(O)CCCCCC5)cc43)[C@@H](C(=O)N3CCCCCCC3)[C@H]12`: the composite z-score in experiment [1] is 2.72; in experiment [2] it was 1.27; in experiment [3], 4.12; in experiment [4] it was 0.89; in experiment [5], 1.58; in experiment [6], 0.718. The values for the composite z-score (with Lefty1; in experiment [8]) were 1.99 and 1.67, respectively. Also, the z-score in experiment [7] was -1.1; in [9], -0.37 (inactive).

As for `COCCOC(=O)N1C(=O)[C@@]2(c3cc(C#CCC(C(=O)OC)C(=O)OC)ccc31)[C@H](C(=O)N1CCc3cc(OC)c(OC)cc3C1)[C@H]1C(=O)O[C@H](c3ccccc3)[C@H](c3ccccc3)N1[C@@H]2c1ccccc1OCCO`, the composite z-score in experiment [1] is 0.258; in [2], 1.2; in experiment [3], 0.673; in experiment [4], 0.698; in experiment [5] it was 1.42; in experiment [6], 1.6. Further, the composite z-score was 1.61 in the experiment on Lefty1 and 0.281 in [8]. In addition, the z-score was -1.28 in experiment [7] and 0.888 (inactive) in [9].

On to `COC(=O)[C@@]1(Cc2ccc(F)cc2)[C@@H]2C(=CC(=O)[C@H]2CC(=O)C(=O)N2CCCC2)CN1C(=O)c1ccccc1`, for which the composite z-score in experiment [1] turned out to be 0.323; in experiment [2] it was 1.24; in experiment [3], 0.348; in experiment [4] it was 0.998; in experiment [5], 1.26; in experiment [6], 0.674. Moreover, the results for the composite z-score (with Lefty1; in [8]) were 0.903 and 1.23, respectively. In addition, the z-score in experiment [7] is 0.711; in [9], -8.12 (active).

As for `COc1ccc([Si](C)(C)[C@H]2[C@H](CCO)O[C@@]3(C(=O)N(Cc4ccccc4)c4ccc(NC(=O)[C@H](C)O)cc43)[C@@H]2C)cc1`, the composite z-score in [1] is 0.779; in experiment [2], 1.16; in [3], 0.361; in experiment [4] it was 0.967; in experiment [5], 0.578; in [6], -0.145. Moreover, the composite z-score with Lefty1 stood at 0.575; in experiment [8] it was 0.75. For the same compound, the z-score in [7] was -0.924; in experiment [9], -0.355 (inactive).

For `COc1ccc([Si](C)(C)[C@H]2[C@H](CC(=O)N3CCC[C@H]3CO)O[C@@]3(C(=O)N(C)c4ccccc43)[C@@H]2C)cc1`, the composite z-score is 1.86 in experiment [1]; 0.0098 in experiment [2]; -0.0086 in [3]; 0.509 in experiment [4]; 1.53 in [5]; 0.798 in experiment [6]. Further, the composite z-score with Lefty1 was 1.16; in [8], 0.051. Also, the z-score was -0.151 in [7] and 0.229 (inactive) in experiment [9].

Take `CC(C)(C)OC(=O)CC[C@@]1(C(N)=O)N=C(c2ccc(OCCCO)cc2)O[C@@H]1c1ccccc1CN=[N+]=[N-]`: the composite z-score in experiment [1] came out at 3.46; in [2] it was 1.13; in [3], 0.177; in [4], 0.524; in experiment [5], 1.34; in experiment [6] it was 1.34. Moreover, the composite z-score with Lefty1 is -0.721; in experiment [8], 0.68. For the same compound, the z-score in experiment [7] was -0.332; in experiment [9], -1.79 (inactive).

Consider `COCCOC(=O)N1C(=O)[C@@]2(c3cc(C#CC4=CCCCC4)ccc31)[C@H](C(=O)N1CCCCCCC1)[C@H]1C(=O)O[C@H](c3ccccc3)[C@H](c3ccccc3)N1[C@@H]2c1ccccc1OCCO`, for which the composite z-score amounted to 0.316 in experiment [1]; 1.19 in experiment [2]; 0.391 in experiment [3]; 0.461 in experiment [4]; 1.42 in experiment [5]; 0.679 in experiment [6]. The results for the composite z-score (in the experiment with Lefty1; in experiment [8]) were 1.01 and 0.275, respectively. The z-score in experiment [7] is -1; in [9] it was 0.104 (inactive).

For the compound `CCCCN1CC=CC23O[C@@H]4/C=C\CCC(C)OC(=O)C4[C@H]2C(=O)N(CCO)[C@@H]3C1=O` (stereo not given in full), the composite z-score in experiment [1] was 3.24; in [2] it was -0.424; in [3], 0.548; in [4], -1.18; in [5] it was -0.531; in experiment [6] it was -1.49. The composite z-score in the experiment on Lefty1 was 0.0422; in experiment [8], -0.169. Also, the z-score in [7] was -0.145; in experiment [9], 1.1 (inactive).

Turning to `COC(=O)c1c2oc(c1C(=O)OC)C(=O)N[C@H](Cc1ccccc1)Cn1cc(nn1)C1(CCCCC1)NC(=O)N[C@H](CO)CC2`, the composite z-score in experiment [1] was 0.633; in [2], -0.594; in [3] it was 0.714; in experiment [4], -0.252; in experiment [5], -0.328; in experiment [6], 0.94. In addition, the figures for the composite z-score (with Lefty1; in experiment [8]) were 0.114 and 0.722, respectively. The z-score in experiment [7] was -0.318; in experiment [9], 0.181 (inactive).
